Bioassay records (PubChem)
Compounds with a hit are over-represented: about 6.2% of the library has one in this group of screens.
FMDV antiviral = blocks foot and mouth disease virus; FMDV antiviral cell-based qHTS; hit rate 1.2% among 410,000; Potency, µM (doses to about 57.9 µM), for inactives: at the top dose activity change, negative = inhibition, most hits filed as inhibitors; AID 1159524; calls by dose curve; tested in HEK293T cells; also: read-out not given here; potency is read from the fitted curve at half-maximal effect; nearly all actives have a fitted effect of over 45% in size
LASV entry inh = Lassa virus entry inhibition; Potency, µM (series often up to 37.9 µM), without a hit: top-dose activity change, negative = inhibition, hits mostly inhibitors; hit rate 1.2% among 300,000; Lassa virus pseudotype entry inhibition, cell reporter; calls by dose curve; tested in HEK293 cells; also: potency is read from the fitted curve at half-maximal effect; nearly all actives have a fitted effect of over 50% in size
HCMV inh = blocks human cytomegalovirus replication. HFF cells, HCMV-luciferase reporter, 72 h; active compounds read low. activity change, negative = inhibition, % at 57.5 µM. hit rate 4.5% among 410,000. AID 1259415; in the data active = activity change below about -60%; inconclusive = no clear call, values can overlap the other calls; inactive = above about -39%
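Two-dose cell screen: HFF monolayers treated with compounds and infected with luciferase-expressing HCMV at 1 PFU/cell, 72 h at 37C, then lysed for luciferase measurement.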
Marburg entry inh = blocks Marburg virus binding to or entry into cells; Marburg virus pseudotyped entry inhibition, cell reporter; AID 540276; Potency, µM (series often up to 37.8 µM), inactives show at the top dose activity change, negative = inhibition, actives largely listed as inhibitors; hit rate 1.8% among 300,000; calls by dose curve; tested in HEK293 cells; also: potency is read from the fitted curve at half-maximal effect
* hit, by the source's call; [ ] = remark or other dose. % is scaled to controls: 0 for no effect and ±100 for the full control effect.

How did CCOc1ccc(-c2cc(C(=O)N3CCC(C)CC3)c3ccccc3n2)cc1 do in these assays?
FMDV antiviral: 21%; LASV entry inh: 30%; HCMV inh: 27; Marburg entry inh: 16%

Results for O=C(CCN1C(=O)/C(=C\c2ccccc2Cl)SC1=S)Nc1cccnc1 ?
FMDV antiviral: inconclusive; LASV entry inh: 15%; HCMV inh: -15; Marburg entry inh: 18%

What do the screens show for `CC(=O)c1cccc(N/C=C\C(=O)c2ccc(C)cc2)c1`?
FMDV antiviral: -33%; LASV entry inh: 7.9µM*; HCMV inh: 103; Marburg entry inh: inconclusive

What do the screens show for `COC(=O)C1=C(O)/C(=C\c2cc(C)n(-c3ccccc3C)c2C)N=C1C`?
LASV entry inh: 21%; HCMV inh: 20; Marburg entry inh: inconclusive

What do the screens show for `O=C(c1ccc(-c2ccc(Cl)cc2)o1)N1CCN(c2ccc([N+](=O)[O-])cc2Cl)CC1`?
FMDV antiviral: -27%; LASV entry inh: inconclusive; HCMV inh: -80*; Marburg entry inh: -1%

What do the screens show for `CC(C)c1ccc(/C=C/C(=O)NC(=S)NN2CCOCC2)cc1`?
FMDV antiviral: -5%; HCMV inh: -98*

How did Cc1occc1-c1nnc(SCC(=O)Nc2ccc(F)cc2)n1Cc1ccccc1 do in these assays?
FMDV antiviral: -20%; LASV entry inh: inconclusive; HCMV inh: 16; Marburg entry inh: inconclusive

What do the screens show for `O=C(CNC(=O)c1ccc2c(c1)OCO2)N/N=C/c1cc(Br)ccc1O`?
FMDV antiviral: -1%; LASV entry inh: inconclusive; HCMV inh: 9; Marburg entry inh: 11µM*

What do the screens show for `Cc1[nH]n2c(=O)c(C#N)c(-c3ccccc3)nc2c1-c1ccccc1`?
FMDV antiviral: -4%; LASV entry inh: -9%; HCMV inh: -2; Marburg entry inh: 20%

What do the screens show for `CC1CC(C)CN(c2ncc3c(n2)CC(c2ccccc2)CC3=O)C1` (centres undefined)?
FMDV antiviral: 0%; LASV entry inh: 2.8µM*; HCMV inh: 1; Marburg entry inh: -15%

How did COc1ccc(OC)c2sc(N3CCc4ccccc4C3)nc12 do in these assays?
FMDV antiviral: 27%; LASV entry inh: -2%; HCMV inh: -76*; Marburg entry inh: -30%[46.1 µM]

Results for COc1ccc(C(=O)/C=C/c2cn(CC(O)CN3CCc4ccccc43)c3ccccc23)cc1OC (centres undefined) ?
FMDV antiviral: inconclusive; LASV entry inh: inconclusive; HCMV inh: -64*; Marburg entry inh: inconclusive

Results for O=C(Nc1ccc(Cl)c([N+](=O)[O-])c1)c1ccc(NCCCN2CCOCC2)c([N+](=O)[O-])c1 ?
FMDV antiviral: 8%; LASV entry inh: -2%; HCMV inh: -20; Marburg entry inh: 6.5µM*

How did COc1ccccc1NCCC(=O)OCC(=O)NC1CCCCC1 do in these assays?
FMDV antiviral: -12%; LASV entry inh: 17%; HCMV inh: -35; Marburg entry inh: inconclusive

How did C/C=C/c1ccc(OCCCNCC(C)O)c(OC)c1 (centres undefined) do in these assays?
FMDV antiviral: -18%; LASV entry inh: -1%; HCMV inh: -1; Marburg entry inh: -12%

What do the screens show for `CCOC(=O)c1cc(CC)sc1/N=C/c1c(O)ccc2ccccc12`?
FMDV antiviral: -15%; LASV entry inh: inconclusive; HCMV inh: -70*; Marburg entry inh: -10%

How did COc1ccc(C(=O)NCCS(=O)(=O)NCc2ccccc2)cc1 do in these assays?
FMDV antiviral: 25%; LASV entry inh: -1%; HCMV inh: -98*; Marburg entry inh: -19%

Results for CC(C)(C)c1ccc(C(=O)NCCC(=O)NCc2ccc(F)cc2)cc1 ?
FMDV antiviral: -24%; HCMV inh: -82*

Results for CC(C)C(CCNC1CCN(C)CC1)c1ccc(Cl)cc1 (centres undefined) ?
FMDV antiviral: 0%; HCMV inh: -99*

Results for COc1ccccc1CNC(=O)c1cc2cc(S(=O)(=O)N3CCCCC3)ccc2n1C ?
FMDV antiviral: -31%; LASV entry inh: inconclusive; HCMV inh: -40

What do the screens show for `Cn1cc(Br)c(-c2cccc(NC(=O)CC(C)(C)CC(=O)O)c2)n1`?
FMDV antiviral: 1%; LASV entry inh: 5%[46.1 µM]; HCMV inh: 15; Marburg entry inh: -24%[46.1 µM]

How did N#C/C(=C/c1ccc(N2CCCCC2)o1)c1cccc(F)c1 do in these assays?
FMDV antiviral: -13%; LASV entry inh: inconclusive; HCMV inh: 49; Marburg entry inh: inconclusive

Results for CC(=O)N1c2ccc(S(=O)(=O)NCCC(=O)NCCc3ccc(Cl)cc3)cc2CC1C (centres undefined) ?
FMDV antiviral: -26%; HCMV inh: -61*

How did Nc1cccc(S(=O)(=O)c2ccc(N)c(N)c2)c1 do in these assays?
FMDV antiviral: 7%; LASV entry inh: -6%; HCMV inh: -33; Marburg entry inh: -22%[46.1 µM]

Results for Cc1ccc(NNC(=O)C(O)(c2cccc(C(F)(F)F)c2)c2cccc(C(F)(F)F)c2)cc1 ?
FMDV antiviral: inconclusive; LASV entry inh: inconclusive; HCMV inh: -89*; Marburg entry inh: inconclusive

How did CNC[C@H](O)c1ccc(O)c(O)c1 do in these assays?
FMDV antiviral: -4%; LASV entry inh: -1%; HCMV inh: 22; Marburg entry inh: 4%

Results for Oc1ccc(/C=N\Nc2cc(N3CCOCC3)nc(N3CCOCC3)n2)c(O)c1 ?
FMDV antiviral: -12%; LASV entry inh: inconclusive; HCMV inh: 22; Marburg entry inh: inconclusive

How did CCCN(CCC)c1ncnc2nc[nH]c12 do in these assays?
FMDV antiviral: -16%; HCMV inh: -88*

What do the screens show for `Cc1sc2ncnc(N3CCC(C(=O)Nc4cc(Cl)ccc4Cl)CC3)c2c1C`?
FMDV antiviral: -20%; LASV entry inh: -8%; HCMV inh: -20; Marburg entry inh: 1%

How did COc1ccccc1CNC(=O)c1cc(-c2ccccc2)n[nH]1 do in these assays?
FMDV antiviral: 7%; LASV entry inh: 0%[46.1 µM]; HCMV inh: -5

What do the screens show for `Cc1nc(SCc2nc3ccccc3[nH]2)c2oc3ccc(Br)cc3c2n1`?
FMDV antiviral: 35µM*; HCMV inh: -16

How did O=C(Nc1ccc(C(F)(F)F)cc1)N1CCN(c2ccnc3cc(Cl)ccc23)CC1 do in these assays?
FMDV antiviral: inconclusive; LASV entry inh: inconclusive; HCMV inh: -72*; Marburg entry inh: inconclusive

How did COc1cccc(Nc2nc(N)c([N+](=O)[O-])c(N3CCOCC3)n2)c1 do in these assays?
FMDV antiviral: inconclusive; HCMV inh: 59

How did CCOc1ccccc1OCC(=O)NNC(=S)NC1CCCCC1 do in these assays?
FMDV antiviral: 11%; HCMV inh: 10

What do the screens show for `NNC(=O)c1ccc(N2CCCCCC2)c([N+](=O)[O-])c1`?
FMDV antiviral: 2%; LASV entry inh: -22%; HCMV inh: inconclusive; Marburg entry inh: -16%

What do the screens show for `O=C(CSc1ccc(-c2ccco2)nn1)Nc1ccc(F)cc1`?
FMDV antiviral: inconclusive; LASV entry inh: -29%; HCMV inh: 11; Marburg entry inh: inconclusive

What do the screens show for `CCOC(=O)C1C(c2ccccc2)NC(=S)NC1(C)O` (centres undefined)?
FMDV antiviral: 1%; LASV entry inh: 0%; HCMV inh: 55; Marburg entry inh: inconclusive

How did CCOC(=O)N1CC(=O)Nc2ccc(Br)cc2C1c1ccccc1 (centres undefined) do in these assays?
FMDV antiviral: -26%; HCMV inh: -2

Results for O=S(=O)(NC1=NCCC1)c1cccc(NS(=O)(=O)c2ccc(OC(F)(F)F)cc2)c1 ?
FMDV antiviral: 46%; LASV entry inh: -5%; HCMV inh: -28; Marburg entry inh: -2%

What do the screens show for `CCCNCC(O)COc1ccccc1C(=O)CCc1ccccc1` (centres undefined)?
FMDV antiviral: -2%; LASV entry inh: inconclusive; HCMV inh: 28; Marburg entry inh: 9.2µM*

Results for CSc1ccc(/C=N\NC(=O)CNc2ccc(C)cc2)cc1 ?
LASV entry inh: 1.3µM*; HCMV inh: 10; Marburg entry inh: -8%
